PubChem BioAssay (Tox21)
The source made the active and inactive calls. Calls come from the whole dose curve; as a rule, active = well fitted curve in the direction sought with a large enough effect in the repeat runs; inconclusive = weak or mixed curves; inactive = flat fitted curve, though single readings scatter.

assay: qHTS assay to test for compound auto fluorescence at 535 nm (green) in HepG2 cells (AID 720675); details: green autofluorescence 485/535 nm, 1 h; series mostly up to 91.3 µM; fluorescence, % of fluorescein control: at the top concentration
% is set by controls: 0 for no effect and ±100 for the full control effect.

Row | Compound | fluorescence, % of fluorescein control | outcome
1 | N[C@@H](Cc1cc(I)c(O)c(I)c1)C(=O)O | 0.181% [at 46 µM] (inactive) | 
2 | CCCCCCCC/C=C\CCCCCCCC(=O)OCCO | 0.0963% [at 95.7 µM] (inactive) | 
3 | COc1ccc(CCN(C)CCCN2CCc3cc(OC)c(OC)cc3CC2=O)cc1OC | 0.0573% [at 46 µM] (inactive) | 
4 | CC(C)(C)C1(CCc2ccc(Cl)cc2)CO1 (centres undefined) | 0.027% (inactive) | 
5 | CC(=O)C(C)=O | 0.0123% (inactive) | 
6 | O=C(O)c1ccc(O)cc1O | 0.152% (inactive) | 
7 | COC1CCC=CO1 (centres undefined) | 0.0246% (inactive) | 
8 | CCN(CC)CCOC(=O)C(c1ccccc1)c1ccccc1 | 0.0169% [at 46 µM] (inactive) | 
9 | Cc1cccc2sc(N)nc12 | -0.0715% [at 95.7 µM] (inactive) | 
10 | CC(=O)OCC(=O)[C@@]1(OC(C)=O)[C@@H](C)C[C@H]2[C@@H]3C[C@H](F)C4=CC(=O)C=C[C@]4(C)[C@@]3(F)[C@@H](O)C[C@@]21C | -0.0716% [at 46 µM] (inactive) | 
11 | COc1ccc(C(=O)NCc2ccc(OCCN(C)C)cc2)cc1OC | -0.0077% [at 46 µM] (inactive) | 
12 | CC[C@@H](CO)NCCN[C@@H](CC)CO | 0.0308% [at 18.6 µM] (inactive) | 
13 | COc1ccc(N)c([N+](=O)[O-])c1 | 0.0039% (inactive) | 
14 | Cc1ccc2c(c1[N+](=O)[O-])C(=O)c1ccccc1C2=O | 0.0625% [at 46 µM] (inactive) | 
15 | CC(=O)N[C@@H](Cc1ccc(O)cc1)C(=O)O | 0.0032% [at 46 µM] (inactive) | 
16 | Cc1cn([C@H]2C[C@H](F)[C@@H](CO)O2)c(=O)[nH]c1=O | 0.0085% [at 46 µM] (inactive) | 
17 | C1=CCC2CC=CC2C1 (centres undefined) | -0.102% (inactive) | 
18 | c1ccc(CNc2ncnc3c2ncn3C2CCCCO2)cc1 (centres undefined) | 0.0738% (inactive) | 
19 | CCCCCc1ccco1 | 0.392% (inactive) | 

Row | Compound | fluorescence, % of fluorescein control | outcome
20 | CCCCC(CC)COS(=O)(=O)O (centres undefined) |  | inactive
21 | CC1CCCO1 (centres undefined) | -0.0418% (inactive) | 
22 | c1ccc(CCCc2ccncc2)cc1 | -0.109% (inactive) | 
23 | CC(C)(C(=O)c1cccnc1)c1cccnc1 | -0.0177% [at 18.6 µM] (inactive) | 
24 | SCCc1cnccn1 | 0.026% (inactive) | 
25 | O=C1NC(=O)c2cccc3cccc1c23 | -0.217% (inactive) | 
26 | CC1CCCC(=O)C1=O (centres undefined) | 0.0121% (inactive) | 
27 | CCC1CCC(CCC(=O)O)C1 (centres undefined) | 0.0738% [at 95.7 µM] (inactive) | 
28 | BrC(Br)C(Br)Br | 0.0216% (inactive) | 
29 | O=c1[nH]c2cc(C(F)(F)F)c(N3CCOCC3)cc2n(CP(=O)(O)O)c1=O | -0.0915% [at 46 µM] (inactive) | 
30 | Cc1c(C2(c3cc(Br)c(O)c(Br)c3C)OS(=O)(=O)c3ccccc32)cc(Br)c(O)c1Br | -0.692% (inactive) | 
31 | O=C(O)CN1C(=O)c2cccc3cccc(c23)C1=O | -0.0886% [at 46 µM] (inactive) | 
32 | CCCCCC | -0.0165% (inactive) | 
33 | O=C(O)c1cccc(C[C@@H]2COc3ccc(OCc4nc5cc(F)ccc5s4)cc3[C@@H]2O)c1 | -0.0481% (inactive) | 
34 | COC(OC)OC | 0.0336% (inactive) | 
35 | O=C(O)CCC(=O)OC[C@@H](NC(=O)C(Cl)Cl)[C@H](O)c1ccc([N+](=O)[O-])cc1 | -0.0528% [at 46 µM] (inactive) | 
36 | CC(O)Cn1cnc2c1c(=O)n(C)c(=O)n2C (centres undefined) | 0.0515% [at 18.6 µM] (inactive) | 
37 | CCCOC(=O)c1c(Cl)c(Cl)c(Cl)c(Cl)c1C(=O)OCCC | -0.0179% (inactive) | 

assay: qHTS assay to test for compound auto fluorescence at 460 nm (blue) in HEK293 cells (AID 720678); details: blue autofluorescence 405/460 nm; series mostly up to 91.3 µM; fluorescence, % of triamterene: at the top concentration
In short: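 Intrinsic compound fluorescence is recorded in live HEK293 cultures after overnight incubation at 37C, 5% CO2, using excitation 405 nm and emission 460 nm. Values are referenced to triamterene.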

Row | Compound | fluorescence, % of triamterene | Potency
38 | N[C@@H](Cc1cc(I)c(O)c(I)c1)C(=O)O | 0.0907% [at 46 µM] (inactive) | 
39 | CCCCCCCC/C=C\CCCCCCCC(=O)OCCO | 0.167% [at 95.7 µM] (inactive) | 
40 | COc1ccc(CCN(C)CCCN2CCc3cc(OC)c(OC)cc3CC2=O)cc1OC | -0.0531% [at 46 µM] (inactive) | 
41 | CC(C)(C)C1(CCc2ccc(Cl)cc2)CO1 (centres undefined) | 0.0351% (inactive) | 
42 | CC(=O)C(C)=O | 0.0769% (inactive) | 
43 | O=C(O)c1ccc(O)cc1O | -0.0622% (inactive) | 
44 | COC1CCC=CO1 (centres undefined) | -0.149% (inactive) | 
45 | CCN(CC)CCOC(=O)C(c1ccccc1)c1ccccc1 | 0.079% [at 46 µM] (inactive) | 
46 | Cc1cccc2sc(N)nc12 | -0.232% [at 95.7 µM] (inactive) | 
47 | CC(=O)OCC(=O)[C@@]1(OC(C)=O)[C@@H](C)C[C@H]2[C@@H]3C[C@H](F)C4=CC(=O)C=C[C@]4(C)[C@@]3(F)[C@@H](O)C[C@@]21C | 0.0054% [at 46 µM] (inactive) | 
48 | COc1ccc(C(=O)NCc2ccc(OCCN(C)C)cc2)cc1OC | -0.018% [at 46 µM] (inactive) | 
49 | CC[C@@H](CO)NCCN[C@@H](CC)CO | 0.0077% [at 18.6 µM] (inactive) | 
50 | COc1ccc(N)c([N+](=O)[O-])c1 | 0.139% (inactive) | 
51 | Cc1ccc2c(c1[N+](=O)[O-])C(=O)c1ccccc1C2=O | -0.234% [at 46 µM] (inactive) | 
52 | CC(=O)N[C@@H](Cc1ccc(O)cc1)C(=O)O | 0.19% [at 46 µM] (inactive) | 
53 | Cc1cn([C@H]2C[C@H](F)[C@@H](CO)O2)c(=O)[nH]c1=O | 0.0014% [at 46 µM] (inactive) | 
54 | C1=CCC2CC=CC2C1 (centres undefined) | -0.157% (inactive) | 
55 | c1ccc(CNc2ncnc3c2ncn3C2CCCCO2)cc1 (centres undefined) | 0.102% (inactive) | 
56 | CCCCCc1ccco1 | 0.867% (inactive) | 

Row | Compound | fluorescence, % of triamterene | Potency
57 | CCCCC(CC)COS(=O)(=O)O (centres undefined) |  | inactive
58 | CC1CCCO1 (centres undefined) | 0.0803% (inactive) | 
59 | c1ccc(CCCc2ccncc2)cc1 | -0.0634% (inactive) | 
60 | CC(C)(C(=O)c1cccnc1)c1cccnc1 | -0.0025% [at 18.6 µM] (inactive) | 
61 | SCCc1cnccn1 | -0.107% (inactive) | 
62 | O=C1NC(=O)c2cccc3cccc1c23 | -0.03% (inactive) | 
63 | CC1CCCC(=O)C1=O (centres undefined) | -0.0237% (inactive) | 
64 | CCC1CCC(CCC(=O)O)C1 (centres undefined) | 0.0172% [at 95.7 µM] (inactive) | 
65 | BrC(Br)C(Br)Br | 0.0047% (inactive) | 
66 | O=c1[nH]c2cc(C(F)(F)F)c(N3CCOCC3)cc2n(CP(=O)(O)O)c1=O | 0.169% [at 46 µM] (inactive) | 
67 | Cc1c(C2(c3cc(Br)c(O)c(Br)c3C)OS(=O)(=O)c3ccccc32)cc(Br)c(O)c1Br | -0.67% (inactive) | 
68 | O=C(O)CN1C(=O)c2cccc3cccc(c23)C1=O | 0.0852% [at 46 µM] (inactive) | 
69 | CCCCCC | 0.0217% (inactive) | 
70 | O=C(O)c1cccc(C[C@@H]2COc3ccc(OCc4nc5cc(F)ccc5s4)cc3[C@@H]2O)c1 | -0.076% (inactive) | 
71 | COC(OC)OC | 0.0245% (inactive) | 
72 | O=C(O)CCC(=O)OC[C@@H](NC(=O)C(Cl)Cl)[C@H](O)c1ccc([N+](=O)[O-])cc1 | -0.169% [at 46 µM] (inactive) | 
73 | CC(O)Cn1cnc2c1c(=O)n(C)c(=O)n2C (centres undefined) | -0.0145% [at 18.6 µM] (inactive) | 
74 | CCCOC(=O)c1c(Cl)c(Cl)c(Cl)c(Cl)c1C(=O)OCCC | 0.0711% (inactive) | 
